Assay results taken from PubChem BioAssay.
For some of these results: Results with a measured potency or affinity are listed apart. The source made the active and inactive calls. Unless noted, no rule for the calls is given here.

Columns and labels:
[1] = antimalarial activity against Dd2 strain (AID 2302;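 active = growth inhibition above 50% at the single 2 µM test dose, taken to imply half-maximal potency below 2 µM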;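 also: 0% = DMSO untreated growth and 100% = chloroquine plus artemisinin killed control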); details: P. falciparum Dd2 in RBCs, LDH growth readout, 72 h; at 2 µM; stronger effect = higher value
[2] = human hepatoma cell viability loss – ATP luminescence, cytotoxicity control for P. falciparum antimalarial project, primary screen (AID 2303;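 active = inhibition above 50%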;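 also: 0% = DMSO wells and 100% = digitonin-killed cells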); details: HepG2 viability, 24-48 h, at 10 µM, stronger effect = higher value
[3] = molecular target: L-lactate dehydrogenase (Plasmodium falciparum (isolate CDC / Honduras)) (UniProt Q27743); assay: PfLDH activity inhibition – cell lysate, 3D7 strain, counter-screen for P. falciparum growth inhibition project (AID 2304);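 also: 0% = vehicle and 100% = reference inhibitor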; details: P. falciparum 3D7 crude extract, LDH APAD/NBT absorbance; at 2 µM; stronger effect = higher value
[4] = inhibition of 3D7 malaria parasite growth – strain 3D7 (AID 2306);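 also: 0% = DMSO wells and 100% = chloroquine plus artemisinin control wells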; details: P. falciparum 3D7 erythrocytic growth, LDH absorbance, 72 h; at 2 µM; stronger effect = higher value
[5] = molecular target: Calcium-dependent protein kinase 1 (Plasmodium falciparum (isolate 3D7)) (UniProt P62344); assay: PfCDPK1 kinase inhibitors, biochemical, TCAMS library (AID 1159585; cut-off not given, nearly all actives have IC50 up to about 0.98 µM;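 also: inhibitors leave more ATP so luminescence rises with inhibition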); details: recombinant PfCDPK1, Kinase-Glo ATP depletion luminescence
[6] = molecular target: Plasmodium falciparum protein kinase 6 (PK6, PF3D7_1337100) (UniProt Q8IDW1); assay: PfPK6 kinase inhibitors, biochemical, TCAMS library (AID 1159586); details: recombinant PfPK6, Kinase-Glo ATP depletion luminescence
[7] = molecular target: Protein kinase 7 (PK7), Plasmodium falciparum 3D7 (PF3D7_0213400) (UniProt Q7YTF7); assay: inhibition of Plasmodium PK7 catalytic activity – biochemical, TCAMS antimalarial set, Kinase-Glo luminescence (AID 1159587); details: recombinant PfPK7, Kinase-Glo ATP depletion luminescence
[8] = molecular target: Calcium-dependent protein kinase 4 (Plasmodium falciparum (isolate 3D7)) (UniProt Q8IBS5); assay: PfCDPK4 kinase inhibitors, biochemical, TCAMS library (AID 1159588; cut-off not given, nearly all actives have IC50 up to about 0.91 µM); details: recombinant PfCDPK4, Kinase-Glo ATP depletion luminescence
Chain of Calcium-dependent protein kinase 4 (Plasmodium falciparum (isolate 3D7)) (Q8IBS5 whole entry, looked up): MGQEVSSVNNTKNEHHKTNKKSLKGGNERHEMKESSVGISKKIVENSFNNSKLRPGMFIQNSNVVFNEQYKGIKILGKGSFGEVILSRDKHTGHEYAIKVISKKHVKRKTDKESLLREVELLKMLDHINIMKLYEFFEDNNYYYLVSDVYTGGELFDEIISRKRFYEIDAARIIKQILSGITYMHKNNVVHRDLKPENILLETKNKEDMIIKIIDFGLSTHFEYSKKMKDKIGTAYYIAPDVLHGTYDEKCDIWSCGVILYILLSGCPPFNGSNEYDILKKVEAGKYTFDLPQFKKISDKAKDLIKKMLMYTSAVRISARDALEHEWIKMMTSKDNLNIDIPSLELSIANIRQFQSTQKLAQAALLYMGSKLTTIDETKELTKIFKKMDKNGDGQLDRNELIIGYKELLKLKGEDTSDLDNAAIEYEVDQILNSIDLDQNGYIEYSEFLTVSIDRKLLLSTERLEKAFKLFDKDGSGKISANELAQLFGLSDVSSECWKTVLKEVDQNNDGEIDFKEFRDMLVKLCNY

Chain of Plasmodium falciparum protein kinase 6 (PK6, PF3D7_1337100) (Q8IDW1 1-305): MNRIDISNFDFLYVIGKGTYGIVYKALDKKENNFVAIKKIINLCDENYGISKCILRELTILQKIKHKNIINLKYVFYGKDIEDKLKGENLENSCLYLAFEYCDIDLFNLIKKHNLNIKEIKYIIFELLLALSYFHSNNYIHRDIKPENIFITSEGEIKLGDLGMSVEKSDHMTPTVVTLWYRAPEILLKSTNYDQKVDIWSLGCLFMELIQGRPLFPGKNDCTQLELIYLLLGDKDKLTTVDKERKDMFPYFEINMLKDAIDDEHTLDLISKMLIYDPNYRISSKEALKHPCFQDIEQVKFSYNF
Chain of Calcium-dependent protein kinase 1 (Plasmodium falciparum (isolate 3D7)) (P62344 whole entry, looked up): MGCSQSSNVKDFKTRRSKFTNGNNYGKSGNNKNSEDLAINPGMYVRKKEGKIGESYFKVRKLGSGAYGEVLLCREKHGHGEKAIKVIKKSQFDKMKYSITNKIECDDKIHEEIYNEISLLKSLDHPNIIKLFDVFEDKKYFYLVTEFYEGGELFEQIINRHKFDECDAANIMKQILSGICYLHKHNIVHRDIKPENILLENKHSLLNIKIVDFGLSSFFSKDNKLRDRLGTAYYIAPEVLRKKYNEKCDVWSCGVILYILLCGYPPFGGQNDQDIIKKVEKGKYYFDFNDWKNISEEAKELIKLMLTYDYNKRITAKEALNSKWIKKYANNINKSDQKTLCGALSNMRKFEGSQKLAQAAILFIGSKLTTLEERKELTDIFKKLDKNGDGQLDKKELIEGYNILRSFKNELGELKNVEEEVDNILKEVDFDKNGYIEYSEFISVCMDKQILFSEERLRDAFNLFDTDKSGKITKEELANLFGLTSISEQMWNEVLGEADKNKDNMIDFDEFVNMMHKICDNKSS
Chain of L-lactate dehydrogenase (Plasmodium falciparum (isolate CDC / Honduras)) (Q27743 whole entry, looked up): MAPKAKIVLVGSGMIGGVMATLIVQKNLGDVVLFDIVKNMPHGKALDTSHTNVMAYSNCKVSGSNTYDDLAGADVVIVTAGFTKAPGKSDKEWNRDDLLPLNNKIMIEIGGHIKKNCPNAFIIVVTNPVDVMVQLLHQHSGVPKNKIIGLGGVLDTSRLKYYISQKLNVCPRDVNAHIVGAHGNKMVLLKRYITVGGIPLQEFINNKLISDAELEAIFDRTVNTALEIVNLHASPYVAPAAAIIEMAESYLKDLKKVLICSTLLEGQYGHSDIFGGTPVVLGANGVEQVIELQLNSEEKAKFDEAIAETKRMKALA
Chain of Protein kinase 7 (PK7), Plasmodium falciparum 3D7 (PF3D7_0213400) (Q7YTF7 1-343): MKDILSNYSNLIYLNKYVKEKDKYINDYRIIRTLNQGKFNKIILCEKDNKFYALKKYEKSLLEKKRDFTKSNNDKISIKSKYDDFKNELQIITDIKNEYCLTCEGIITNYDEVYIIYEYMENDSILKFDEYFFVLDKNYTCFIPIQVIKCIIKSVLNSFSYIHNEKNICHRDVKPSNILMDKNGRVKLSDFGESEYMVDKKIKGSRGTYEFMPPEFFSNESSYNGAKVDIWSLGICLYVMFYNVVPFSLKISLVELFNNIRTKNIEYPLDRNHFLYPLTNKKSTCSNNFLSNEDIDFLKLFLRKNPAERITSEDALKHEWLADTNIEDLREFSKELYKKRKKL

Cc1ccc(O)cc1Nc1ccnc2cc(-c3csc(CN4CCN(C)CC4)n3)ccc12
active: growth inhibition [1] 77% | growth inhibition [4] 100%
inactive: inhibition [2] 6% | inhibition [3] -4% | outcome [5] | outcome [6] | outcome [7] | outcome [8]

COc1cccc(CN2Cc3ccccc3OC3(CCN(Cc4c[nH]c5cnccc45)CC3)C2)c1
inactive: inhibition [2] 39% | inhibition [3] -3% | outcome [5] | outcome [6] | outcome [7] | outcome [8]
active: growth inhibition [1] 83% | growth inhibition [4] 83%

COc1cccc(CN2CCCC(OC(c3ccc(F)cc3)c3ccc(F)cc3)C2)c1O (stereo not given)
inactive: inhibition [2] 8% | inhibition [3] 5% | outcome [5] | outcome [6] | outcome [7] | outcome [8]
active: growth inhibition [1] 95% | growth inhibition [4] 95%

Cc1cccc2[nH]c(-c3ccc(-c4ccc(C(=O)NCCc5cn(C)cn5)cc4)s3)nc12
active: growth inhibition [4] 88%
inactive: growth inhibition [1] 8% | inhibition [2] -6% | inhibition [3] -2% | outcome [5] | outcome [6] | outcome [7] | outcome [8]

c1ccc2c(CNCCCCCCNCc3c(OCC4CC4)ccc4ccccc34)c(OCC3CC3)ccc2c1
active: growth inhibition [1] 97% | inhibition [2] 100% | growth inhibition [4] 93%
inactive: inhibition [3] -8% | outcome [5] | outcome [6] | outcome [7] | outcome [8]

O=S1C(Cl)=C(c2ccc(Cl)cc2)c2ccc(Cl)cc21 (stereo not given)
inactive: inhibition [2] 33% | inhibition [3] 1% | outcome [5] | outcome [6] | outcome [7] | outcome [8]
active: growth inhibition [1] 99% | growth inhibition [4] 91%

COc1ccc(Nc2cc(C)nc(Nc3ccc(NC(C)=O)cc3)n2)cc1
inactive: growth inhibition [1] 31% | inhibition [2] 16% | inhibition [3] -1% | outcome [5] | outcome [6] | outcome [7] | outcome [8]
active: growth inhibition [4] 98%

CN(C)CCC=C1c2ccccc2Sc2c(O)cc(Cl)cc21
active: growth inhibition [1] 80% | growth inhibition [4] 100%
inactive: inhibition [2] 8% | inhibition [3] -9% | outcome [5] | outcome [6] | outcome [7] | outcome [8]

CSc1ccc(C=CC(=O)NC(=O)c2ccccc2O)cc1
active: growth inhibition [1] 96% | growth inhibition [4] 97%
inactive: inhibition [2] 2% | inhibition [3] 4% | outcome [5] | outcome [6] | outcome [7] | outcome [8]

CN(C)C(=O)CC(=O)NCc1c(Cl)cccc1Cl
inactive: growth inhibition [1] 2% | inhibition [2] 2% | inhibition [3] -4% | outcome [5] | outcome [6] | outcome [7] | outcome [8]
active: growth inhibition [4] 95%

CCOc1c(CNCCCCCCNCc2ccc3ccccc3c2OCC)ccc2ccccc12
active: growth inhibition [1] 78% | inhibition [2] 100% | growth inhibition [4] 99%
inactive: inhibition [3] 6% | outcome [5] | outcome [6] | outcome [7] | outcome [8]

C=CCn1c(C)cc(C(=O)COc2ccc(S(=O)(=O)N3CCOCC3)cc2[N+](=O)[O-])c1C
inactive: growth inhibition [1] 5% | inhibition [2] 0% | inhibition [3] 3% | outcome [5] | outcome [6] | outcome [7] | outcome [8]
active: growth inhibition [4] 94%

Cc1ccc(S(=O)(=O)N2CCN(C(=O)c3cc(-c4ccccc4)n[nH]3)CC2)cc1
inactive: inhibition [2] -8% | inhibition [3] -7% | outcome [5] | outcome [6] | outcome [7] | outcome [8]
active: growth inhibition [1] 88% | growth inhibition [4] 91%

C[C@H]1CN(Cc2cccc(-c3cc(CNC(=O)c4cccc(CN5CCN(C/C=C/c6ccccc6)CC5)c4)ccc3F)c2)CCN1
inactive: growth inhibition [1] 46% | inhibition [3] -2% | outcome [5] | outcome [6] | outcome [7] | outcome [8]
active: inhibition [2] 98% | growth inhibition [4] 98%

O=C(NCc1ccccc1)NC1CCN(c2ccnc3cc(Cl)ccc23)C1 (stereo not given)
active: growth inhibition [1] 99% | growth inhibition [4] 94%
inactive: inhibition [2] 13% | inhibition [3] -2% | outcome [5] | outcome [6] | outcome [7] | outcome [8]

CCOc1cccc(C(=O)Nc2cccc(CN3CCCN(Cc4cccc(O)c4)CC3)c2)c1
active: growth inhibition [4] 85%
inactive: growth inhibition [1] 18% | inhibition [2] 17% | inhibition [3] -3% | outcome [5] | outcome [6] | outcome [7] | outcome [8]

O=C(NCCCCN1CCC[C@@H]2c3cccc(O)c3CC[C@@H]21)c1ccc(-c2ccccc2)cc1
inactive: growth inhibition [1] 4% | inhibition [2] 18% | inhibition [3] 3% | outcome [5] | outcome [6] | outcome [7] | outcome [8]
active: growth inhibition [4] 93%

N=c1n(Cc2ccc(Cl)cc2)c2ccccc2n1CC(O)c1ccc(Cl)c(Cl)c1 (stereo not given)
active: growth inhibition [1] 99% | inhibition [2] 58% | growth inhibition [4] 98%
inactive: inhibition [3] 4% | outcome [5] | outcome [6] | outcome [7] | outcome [8]

CCOc1cc(C(=O)NCCN(C(C)C)C(C)C)ccc1-c1nc2ccc(Cl)cc2[nH]1
active: growth inhibition [1] 90% | growth inhibition [4] 101%
inactive: inhibition [2] 4% | inhibition [3] 2% | outcome [5] | outcome [6] | outcome [7] | outcome [8]

O=C(N[C@@H](Cc1ccccc1)C(=O)NCCN1CCCC1)c1ccc(O)c(-c2ccc(Cl)c(Cl)c2)c1
inactive: growth inhibition [1] 46% | inhibition [2] 8% | inhibition [3] -2% | outcome [5] | outcome [6] | outcome [7] | outcome [8]
active: growth inhibition [4] 95%
